Molecules are shown by their SMILES. Calls of active or inactive are those of the source. The calls were made as follows: active = hit-call score of the fitted dose curve at least 0.9, where 1 is the maximum; inactive = score below 0.9.

Usually AC50 stands for the concentration at which the activity in the assay is half-maximal.

Read-out in test [1]: Interleukin-6 (IL6), IL6 (gene 3569)
Briefly: BSK_CASM3C_IL6: BioMAP Diversity Plus: CASM3C Assay for Interleukin-6 (IL6) Biomarker Activity for (AID 2283040). To be noted: primary human coronary artery smooth muscle cells; actives raise or lower the signal.

Read-out in test [2]: Tissue plasminogen activator (tPA), PLAT (gene 5327)
In words: BSK_BE3C_tPA: BioMAP Diversity Plus: BE3C Assay for Tissue plasminogen activator (tPA) Biomarker Activity (AID 2283041).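 Also: tPA level quantified by ELISA one day after compound addition.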 The settings on record: primary human bronchial epithelial cells; actives raise or lower the signal. The procedure, abridged: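 Human primary bronchial epithelial cells were dosed with chemical and tPA biomarker levels measured by ELISA 24 hours later. Activity was fitted bidirectionally against DMSO as negative control and baseline.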

Read-out in test [3]: Interleukin-8 (IL8), CXCL8 (gene 3576)
In words: BSK_CASM3C_IL8: BioMAP Diversity Plus: CASM3C Assay for Interleukin-8 (IL8) Biomarker Activity (AID 2283042).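 Also: IL-8 protein level quantified by ELISA.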 The settings on record: primary human coronary artery smooth muscle cells; actives raise or lower the signal.

Read-out in test [4]: Human Leukocyte Antigen - DR isotype (HLADR), HLA-DRA (gene 3122)
Briefly: BSK_CASM3C_HLADR: BioMAP Diversity Plus: CASM3C Assay for Human Leukocyte Antigen - DR isotype (HLADR) Biomarker Activity (AID 2283043).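 Also: cell-surface HLA-DR protein level quantified by ELISA.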 To be noted: primary human coronary artery smooth muscle cells; actives raise or lower the signal.

Read-out in test [5]: Macrophage colony-stimulating factor (MCSF), CSF1 (gene 1435)
Briefly: BSK_CASM3C_MCSF: BioMAP Diversity Plus: CASM3C Assay for Macrophage colony-stimulating factor (MCSF) Biomarker Activity (AID 2283044).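 Also: M-CSF protein amount quantified by ELISA after 24 h exposure.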 The settings on record: primary human coronary artery smooth muscle cells; actives raise or lower the signal.

Read-out in test [6]: Low-density lipoprotein receptor (LDLR), LDLR (gene 3949)
Briefly: BSK_CASM3C_LDLR: BioMAP Diversity Plus: CASM3C Assay for Low-density lipoprotein receptor (LDLR) Biomarker Activity (AID 2283045).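 Also: LDLR protein level on the cell surface quantified by ELISA.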 The settings on record: primary human coronary artery smooth muscle cells; actives raise or lower the signal.

Read-out in test [7]: Monocyte Chemoattractant Protein-1 (MCP1), CCL2 (gene 6347)
Briefly: BSK_CASM3C_MCP1: BioMAP Diversity Plus: CASM3C Assay for Monocyte Chemoattractant Protein-1 (MCP1) Biomarker Activity (AID 2283046).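 Also: MCP-1 level quantified by ELISA 24 h after dosing.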 To be noted: primary human coronary artery smooth muscle cells; actives raise or lower the signal.

Test [8] in a line: BSK_CASM3C_Proliferation: Cell Proliferation Assessment in the BioMAP Diversity Plus: CASM3C Assay (AID 2283047).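 Also: sulforhodamine B total protein stain as relative cell number at 560 nm; sub-confluent cells exposed 48 h before staining; fitted both ways against DMSO so gain or loss of cell number.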 To be noted: primary human coronary artery smooth muscle cells.
Read-out in test [9]: Monokine induced gamma interferon (MIG), CXCL9 (gene 4283)
In words: BSK_CASM3C_MIG: BioMAP Diversity Plus: CASM3C Assay for Monokine induced gamma interferon (MIG) Biomarker Activity (AID 2283048).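 Also: MIG protein level measured by ELISA.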 The settings on record: primary human coronary artery smooth muscle cells; actives raise or lower the signal.

Read-out in test [10]: serum amyloid A (SAA), SAA1 (gene 6288)
In words: BSK_CASM3C_SAA: BioMAP Diversity Plus: CASM3C Assay for serum amyloid A (SAA) Biomarker Activity (AID 2283049).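 Also: SAA protein level quantified by ELISA.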 To be noted: primary human coronary artery smooth muscle cells; actives raise or lower the signal.

Test [11] in a line: BSK_CASM3C_SRB: Viability Assessment in the BioMAP Diversity Plus: CASM3C Assay (AID 2283050).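 Also: total protein by SRB staining as cytotoxicity measure in parallel cultures.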 To be noted: primary human coronary artery smooth muscle cells.
Read-out in test [12]: Thrombomodulin, THBD (gene 7056)
In words: BSK_CASM3C_Thrombomodulin: BioMAP Diversity Plus: CASM3C Assay for Thrombomodulin Biomarker Activity (AID 2283051).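 Also: thrombomodulin protein level measured by ELISA 24 h after dosing.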 To be noted: primary human coronary artery smooth muscle cells; actives raise or lower the signal.

Read-out in test [13]: Tissue Factor, F3 (gene 2152)
In words: BSK_CASM3C_TissueFactor: BioMAP Diversity Plus: CASM3C Assay for Tissue Factor Biomarker Activity (AID 2283052).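 Also: cell surface tissue factor protein level read by ELISA.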 The settings on record: primary human coronary artery smooth muscle cells; actives raise or lower the signal.

Read-out in test [14]: Interferon-gamma inducible Protein 10 (IP10), CXCL10 (gene 3627)
In words: BSK_hDFCGF_IP10: BioMAP Diversity Plus: hDFCGF Assay for Interferon-gamma inducible Protein 10 (IP10) Biomarker Activity (AID 2283053). To be noted: primary human foreskin fibroblasts; actives raise or lower the signal. Summed up:
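Human foreskin fibroblast primary cells (hDFCGF system) were dosed with chemical and assayed at 24 h; IP-10 measured by ELISA. Activity fitted bidirectionally relative to DMSO negative control as baseline.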

Read-out in test [15]: Urokinase-type plasminogen activator receptor (uPAR), PLAUR (gene 5329)
Briefly: BSK_CASM3C_uPAR: BioMAP Diversity Plus: CASM3C Assay for Urokinase-type plasminogen activator receptor (uPAR) Biomarker Activity (AID 2283054).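 Also: cell-surface uPAR protein level quantified by ELISA.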 To be noted: primary human coronary artery smooth muscle cells; actives raise or lower the signal.

Read-out in test [16]: Vascular cell adhesion molecule 1 (VCAM1), VCAM1 (gene 7412)
In words: BSK_CASM3C_VCAM1: BioMAP Diversity Plus: CASM3C Assay for Vascular cell adhesion molecule 1 (VCAM1) Biomarker Activity (AID 2283055).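 Also: VCAM-1 protein level quantified by ELISA on the cells.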 The settings on record: primary human coronary artery smooth muscle cells; actives raise or lower the signal.

Read-out in test [17]: Collagen III, COL3A1 (gene 1281)
Briefly: BSK_hDFCGF_CollagenIII: BioMAP Diversity Plus: hDFCGF Assay for Collagen III Biomarker Activity (AID 2283056). The settings on record: primary human foreskin fibroblasts; actives raise or lower the signal. The procedure, abridged: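 Response relative to DMSO, fitted in both directions, reflects ELISA-measured collagen III in human primary skin fibroblasts 24 h after compound addition.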

Read-out in test [18]: Epidermal growth factor receptor (EGFR), EGFR (gene 1956)
In words: BSK_hDFCGF_EGFR: BioMAP Diversity Plus: hDFCGF Assay for Epidermal growth factor receptor (EGFR) Biomarker Activity (AID 2283057). The settings on record: primary human foreskin fibroblasts; actives raise or lower the signal. The procedure, abridged:
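Primary human foreskin fibroblasts were exposed to compound for 24 h, after which cell-surface EGFR was quantified by ELISA. Activity was fitted bidirectionally against the DMSO negative control as baseline.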

Read-out in test [19]: Interleukin-8 (IL8), CXCL8 (gene 3576)
In words: BSK_hDFCGF_IL8: BioMAP Diversity Plus: hDFCGF Assay for Interleukin-8 (IL8) Biomarker Activity (AID 2283058). The settings on record: primary human foreskin fibroblasts; actives raise or lower the signal. The procedure, abridged: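 Fibroblast monolayers (human foreskin, hDFCGF) received test chemical for 24 h before ELISA detection of IL-8; either increases or decreases relative to DMSO count as activity.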

The nature of test [20]: BSK_hDFCGF_Proliferation: Cell Proliferation Assessment in the BioMAP Diversity Plus: hDFCGF Assay (AID 2283059).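 Also: curves fitted for both rise and fall of signal versus DMSO baseline.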 The settings on record: primary human foreskin fibroblasts. Summed up: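 Steps: dose primary human dermal fibroblasts (foreskin); […] fix in 10% TCA; stain with 0.1% SRB; read 560 nm; fit gain or loss of signal against DMSO.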

As to `CC(COc1ccc(Oc2ccccc2)cc1)Oc1ccccn1` (stereo not given), the outcome in [1], in [2], in test [3], in [4], in test [5] and in test [6] was inactive. The outcome in [7], in test [9], in [10], in test [11], in test [12] and in test [13] was inactive. The outcome in test [14], in test [15], in test [16], in test [17], in test [18] and in test [19] was inactive. Further, the AC50 in test [8] is 31.8 µM (active).
On to `CCC(CC)Nc1c([N+](=O)[O-])cc(C)c(C)c1[N+](=O)[O-]`, for which the AC50 in test [1] is 26.9 µM (active); in test [8], 13.9 µM (active); in test [12], 16.3 µM (active); in test [14], 20 µM (active); in test [20], 29.2 µM (active). Moreover, the result in [2], in test [3], in [4], in [5], in test [6] and in test [7] was inactive. The result in test [9], in test [10], in test [11], in [13], in test [15] and in [16] was inactive. Moreover, the outcome in [17], in [18] and in test [19] was inactive.
As to `O=C(O)c1cc(Oc2ccc(C(F)(F)F)cc2Cl)ccc1[N+](=O)[O-]`, the result in test [1], in [2], in test [3], in test [4], in [5] and in test [6] was inactive. Moreover, the outcome in test [7], in test [8], in [9], in test [10], in test [11] and in test [12] was inactive. Besides, the result in [13], in test [14], in test [15], in [16], in test [17] and in [18] was inactive. Also, the outcome in [19] was inactive.
Consider `CCOC(=O)CC(SP(=O)(OC)OC)C(=O)OCC` (stereo not given), for which the result in test [1], in test [2], in test [3], in test [4], in test [5] and in [6] was inactive. Besides, the result in [7], in test [8], in [9], in test [10], in [11] and in [12] was inactive. For the same compound, the result in test [13], in test [14], in test [15], in [16], in test [18] and in test [19] was inactive.
Regarding `CCCCN(CC)c1c([N+](=O)[O-])cc(C(F)(F)F)cc1[N+](=O)[O-]`, the outcome in test [1], in [2], in [3], in test [4], in [5] and in test [6] was inactive. Moreover, the outcome in [7], in test [8], in test [9], in [10], in test [11] and in test [12] was inactive. In addition, the result in [13], in [15], in test [16], in [17], in test [18] and in test [19] was inactive. Further, in test [14], the AC50 is 25.5 µM (active).
On to `CC(=NC#N)N(C)Cc1ccc(Cl)nc1`, for which the outcome in test [1], in test [2], in test [3], in test [4], in [5] and in [6] was inactive. In addition, the outcome in [7], in test [8], in test [9], in test [10], in test [11] and in test [12] was inactive. Besides, the outcome in test [13], in test [14], in [15], in [16], in [17] and in test [18] was inactive. The outcome in test [19] and in [20] was inactive.

The record behind these values is PubChem BioAssay (EPA / NIEHS).
